Consider 58 compounds from PubChem BioAssay AID743279 (National Center for Advancing Translational Sciences (NCATS), 2014).

Hit rate of the full screen: of about 360,000 compounds, about 17,000 (4.7%) were called active. About 5% were inconclusive and are not listed. The sample holds actives, similar compounds and a random draw of the others, so the mix is not that of the screen. No stated cut-off is given here; in the data, active means activity change below about -50%; inconclusive means mostly about -30% to -49%; inactive means weaker than that.
On the % scale 0 is the no-effect control and ±100 the full control effect.

A short description of the experiment: qHTS for Inhibitors of Inflammasome Signaling: IL-1-beta AlphaLISA Primary Screen. Particulars: THP-1 LPS/ATP IL-1B secretion, 16 h; at 57.5 µM, stronger effect = lower value. An outline of the steps: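 Secreted IL-1B measured by AlphaLISA bead assay after 16 h compound exposure of THP-1 cells; compounds (final up to 57.5 uM) added 1 h before LPS (250 ng/mL) and ATP (1.25 mM) stimulation; lower signal means less secretion.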
(In general: qHTS replaces the single test concentration by a dilution series.)
For the compound `CCc1nc2c(OCCOc3ccccc3)cccn2c1N(C)C(=O)c1ccccc1F`, the activity change was -0.777% (inactive). The figure for `O=C(CSc1ccc(Cl)cc1)NC1CC1` is 3.85% (inactive); for `CCCCN(C=O)c1c(CC)nc2c(OCc3ccccc3C(=O)OC)cccn12` it is 0% (inactive); for `CCc1ccccc1OCC(=O)Nc1ccc2c(c1)OCCO2` it is -6.79% (inactive). `Cc1ccc2c(c1)C1CN(C)CCC1N2C(=S)Nc1ccc(Cl)cc1Cl` (stereo not drawn): the activity change was -84.8% (active). For the compound `C#CCOCCOCCOCCNc1nc(N2CCN(C(=O)CCCCCCCCCCNC(=O)[C@H](CCCCN)n3cc(C)nn3)CC2)nc(N2CCN(C(=O)CCCCCCCCCCNC(=O)[C@H](CO)n3cc(CCCSC)nn3)CC2)n1`, the activity change is -81.7% (active). For the compound `Cc1ccc(C(=O)N/C(=C\c2cn(S(=O)(=O)N(C)C)c3ccccc23)C(=O)N2CCCC2)cc1`, the activity change is -17.6% (inactive). Regarding `Cn1c(=N)n(CC(O)c2cccs2)c2ccccc21` (stereo not drawn), the activity change is 0% (inactive). As to `Cc1cccn2c(=O)c(/C=C(\C#N)C(N)=O)c(N3CCCCCC3)nc12`, the activity change was -18.7% (inactive). For `Cc1cccc(C)c1NC(=O)C(Cl)C(=O)c1ccccc1` (stereo not drawn), the activity change was -95.8% (active). On to `CCCC(=O)N1CCC1(C)C(=O)NCc1ccc(SC)cc1` (stereo not drawn), for which the activity change was 21.3% (inactive). `Cc1nn(C)c(C)c1NS(=O)(=O)c1ccc(OC(F)(F)F)cc1`: the activity change is 63% (inactive). The figure for `CN(C(=O)c1cccc(NC(=O)Cc2ccc(NC(=O)C3CCCN(C(=O)C4CCCC4)C3)cc2)c1)C1CCC1` (stereo not drawn) is -10.6% (inactive); for `COc1ccc(C(=O)COC(=O)c2nn(C)c(=O)c3ccccc23)c(OC)c1` it is -0.449% (inactive); for `CC1=C(C(=O)N2CCOCC2)CC(CC(=O)NCCN2CCOCC2)C(=O)N1CCC1=CCCCC1` (stereo not drawn) it is 11.4% (inactive). In the case of `CN1CCN(c2ccncc2S(=O)(=O)N2CCCC2)CC1` it was 21.6% (inactive); in that of `CCCCc1c(-c2ccc(Br)cc2)ncn1CCc1ccccc1OC`, -93.2% (active); in that of `CC(C)CN1CCC1(C)C(=O)Nc1ccc(OC(F)F)cc1` (stereo not drawn), 14.2% (inactive). For `CCCCc1nccn1CCn1ccnc1CCCC`, the activity change is -1.41% (inactive). `COC(=O)C[C@@H]1C=C[C@@H](NS(=O)(=O)c2cccc(OC)c2)[C@@H](CO)O1`: the activity change is -5.98% (inactive). For the compound `C=CCNC(=O)CCCC(=O)NCC=C`, the activity change was 0% (inactive). The figure for `C=CC[C@H](CC(=O)N(CCO)Cc1ccccc1)C(=O)N[C@@H](COC(=O)[C@@H](CC=C)Cc1ccc(F)cc1)Cc1ccccc1` is -67.6% (active). In the case of `Nc1nc(CSc2nnnn2-c2ccccc2)nc(Nc2ccccc2)n1` it was -29.1% (inactive); in that of `O=C(O)C(CCc1ccccn1)c1ccccc1` (stereo not drawn), -10.2% (inactive); in that of `CCN(CC)S(=O)(=O)c1ccc(NC(=O)c2cnc(C)cn2)cc1`, 57% (inactive).

As to `COCCNC(=O)C1CCCN(Cc2ccccc2Cl)CC1` (stereo not drawn), the activity change was 21.5% (inactive). The figure for `COc1ccc(N=C2C=CC(=O)O2)cc1` is 4.16% (inactive). Take `COc1cc(Br)cc(/C=N/c2ncn[nH]2)c1O`: the activity change was -55.5% (active). Turning to `COCCNC(=O)CN(Cc1ccco1)C(=O)CCC(=O)Nc1nccs1`, the activity change was -4.97% (inactive). As to `Cn1cnc(S(=O)(=O)N2C[C@@H](O)COC[C@@H]3O[C@H](CC(=O)NC4CCC4)CC[C@H]32)c1`, the activity change was 3.76% (inactive). The figure for `COC(=O)C1C(=O)NCC1c1ccc(OC)cc1` (stereo not drawn) is 5.62% (inactive); for `CCn1c2ccccc2c2cc(NC(=O)CNC)ccc21` it is -85.6% (active).

Regarding `O=C(c1cc(COc2ccc(F)cc2F)on1)N1CCOCC1`, the activity change is 4.05% (inactive).

As for `CCC(C)N(C(=O)CSc1nnnn1-c1ccccc1OC)C1CCS(=O)(=O)C1` (stereo not drawn), the activity change was -14.9% (inactive). Take `CC(=O)OC[C@@H]1CN(Cc2ccccc2)C[C@H](n2cnc3c(NCc4ccco4)ncnc32)O1`: the activity change is 16.4% (inactive). Turning to `CC(=O)Nc1ccc(S(=O)(=O)NC(C)C(=O)OCC(=O)NC2CCCC2)cc1` (stereo not drawn), the activity change was 0% (inactive). Take `Cc1c(C(=O)NCC2CC2)sc(=O)n1Cc1cccc(F)c1`: the activity change is -16.4% (inactive).

Consider `CCOc1ccc2[nH]c(=O)c(CN(Cc3nnnn3Cc3ccccc3)CC3CCCO3)cc2c1` (stereo not drawn), for which the activity change was -63.9% (active).

Take `Cc1ccc(CCN2CC(C(=O)O)CC2=O)cc1` (stereo not drawn): the activity change was -6.28% (inactive). As for `COc1cccc(CNc2nc3cc(-c4csc5ccccc45)sc3c(=O)n2C)c1`, the activity change is -22.5% (inactive).

With `CC1(C(=O)NS(=O)(=O)c2ccccc2)CCN1C(=O)C/C=C/c1ccccc1` (stereo not drawn), the activity change is -5.77% (inactive).

In the case of `NS(=O)(=O)c1ccc2nc(NC(=O)C3=COCCO3)sc2c1`, the activity change was 4.02% (inactive). `CC1(c2ccccc2)NC(=O)N(CC(=O)Nc2cc(Cl)ccc2N2CCOCC2)C1=O` (stereo not drawn): the activity change is 1.47% (inactive). `CCN(CC)CCOc1ccc2c(c1)C(=NNC(=O)c1ccccn1)c1cc(OCCN(CC)CC)ccc1-2`: the activity change was -56.2% (active).

With `Cc1nc(-c2ccc(F)cc2)c(CC(=O)Nc2cccc(S(=O)(=O)N3CCOCC3)c2)s1`, the activity change was -11.9% (inactive). Regarding `S=C(NCc1cccnc1)Nc1ccc(Cl)cc1Cl`, the activity change was 11% (inactive). For the compound `O=C(OCc1cc(Cl)ccc1OC(F)F)c1cccnc1`, the activity change is 26% (inactive). With `Cc1ccc(C)c(NC(=S)NNC(=S)Nc2ccc(C(C)C)cc2)c1`, the activity change was -52.5% (active). In the case of `CC1(Oc2ccc(Cl)cc2)CCN(Cc2csc3ccccc23)C1` (stereo not drawn) it was 17.7% (inactive). For the compound `O=C(C=CC(=O)Nc1ccc(F)cc1F)Nc1ccc(F)cc1F`, the activity change is 36.7% (inactive). Consider `CN(C)C(CNC(=O)c1cc2ccccc2o1)c1ccccc1` (stereo not drawn), for which the activity change was -4.24% (inactive). As to `FC(F)(F)Oc1ccccc1C(c1nnnn1C1CCCCC1)N1CCN(C/C=C/c2ccccc2)CC1` (stereo not drawn), the activity change was -26.5% (inactive).

As for `O=S(=O)(c1cccc(C(F)(F)F)c1)N1c2ccccc2-n2cccc2C1c1cccnc1` (stereo not drawn), the activity change was 41.9% (inactive). `N#C/C(=C(/O)COC(=O)COc1ccc(Cl)cc1)c1nc2ccccc2[nH]1`: the activity change is -99.4% (active). `Cc1cc(C)nc(SCC(=O)N(C)C)n1`: the activity change was 0% (inactive).

For `O=C(Cc1ccc(NC(=O)C2CCCN(C(=O)C3CCCCC3)C2)cc1)Nc1cccc(C(=O)N2CCCCC2)c1` (stereo not drawn), the activity change was -3.57% (inactive). Turning to `O=C(CCc1ccccc1)Nc1ncc([N+](=O)[O-])s1`, the activity change was -59.9% (active). `Cc1ccc(S(=O)(=O)N2CC3C(=O)C[C@@H](c4ccccc4Cl)N(S(=O)(=O)c4ccc(C)cc4)C3CC2c2ccccc2)cc1` (stereo partly drawn): the activity change is -22% (inactive).
